The campaign covered roughly 360,000 compounds. About 11,000 (3.1%) were called active. About 2% were inconclusive and are not listed. The sample as a whole holds a higher share of actives than the screen did. A number with no mark means an inactive call. No stated cut-off is given here; in the data, active means fluorescence intensity above about 16000; inconclusive means no clear call, values can overlap the other calls; inactive means below that.

This experiment can be described thus: counter-screen for toxin protease inhibitors: compound fluorescence, primary screen, artefact control for toxin protease inhibitor project, biochemical, multiplex microsphere, HTS (AID 624483). Conditions: compound autofluorescence counterscreen, microsphere flow cytometry; active compounds read high. (In general: A counterscreen serves to expose hits that act by an unwanted route or on another target.)
Turning to `CCN(CC)C(=O)C(=O)c1cn(CC(=O)NCc2ccc3c(c2)OCO3)c2ccccc12`, the fluorescence intensity was 4830.
Consider `O=C(COC(=O)CCc1ccc(S(=O)(=O)N2CCOCC2)cc1)Nc1cccc(Cl)c1`, for which the fluorescence intensity is 4250.
With `C=C(C)C1CC=C(C)/C(=N\NC(=O)CNc2ccccc2OC)C1` (configuration not stated), the fluorescence intensity is 2580.
As to `Cc1c(C(=O)Nc2cccc(S(=O)(=O)N3CCOCC3)c2)oc2ccccc12`, the fluorescence intensity is 2760.
Then `CCCCCC(=O)Nc1ccc(-c2cn3cccnc3n2)cc1`, with 4250; and `NC(=O)Cn1c(=O)oc2ccccc21`, with 19700 (active).
Next, `CC(=O)Nc1cc(-c2ccccc2N(C)C)cn2c(-c3ccc(F)c(Cl)c3)cnc12`: 3420; `Cc1ccc(NC2=NC(c3ccccc3)n3c(nc(C)cc3=O)N2)cc1` (configuration not stated): 3910.
Next, `COc1cccc(N2CCN(C(=O)Nc3ccc4c(c3)NC(=O)CO4)CC2)c1`: 19600 (active).
For the molecule `COc1ccc(OC(C)C(=O)Nc2cccnc2)cc1` (configuration not stated), the fluorescence intensity is 23000 (active).
Next, `O=C(NC1CCCC1)C1c2ccccc2OCC(=O)N1CC(F)(F)F` (configuration not stated): 6700; `COc1cccc(C(O)c2nc(-c3ccc(C)c(C)c3)cs2)c1` (configuration not stated): 3830.
With `COc1ccc(NC(=O)C2(C)Cc3c(-c4cccc(NC(C)=O)c4)ccnc3O2)cc1` (configuration not stated), the fluorescence intensity was 3560.
`C=CCn1c(SCc2csc(C)n2)nc2scc(-c3ccc(C)o3)c2c1=O`: the fluorescence intensity was 21100 (active).
Then `CCCCNC(=O)C[C@@H]1C[C@@]2(C(=O)OCC)CCC=C2N(Cc2ccco2)C1=O`, with 6060; and `O=C(Nc1nnc([C@H]2C[C@H](O)[C@@H](CO)O2)s1)c1cccc(Cl)c1`, with 3090; and `CN(C)c1nc(N)nc(CSc2nnnn2-c2cccc3ccccc23)n1`, with 16800 (active).
`Cc1ccc(S(=O)(=O)N2CCC(C)CC2)cc1C(=O)NCc1ccccn1`: the fluorescence intensity was 5690.
Next, `COc1cccc(CN2CCC(C(=O)NC(c3ccc4c(c3)OCO4)c3ccccn3)CC2)c1` (configuration not stated): 3800.
On to `COc1ccc(NC(=O)C2(C)Cc3c(-c4cccc(NC(C)=O)c4)ccnc3O2)cc1OC` (configuration not stated), for which the fluorescence intensity was 3020.
With `O=C(NCc1ccc(F)cc1)c1cc(C2CCCCN2C(=O)C2CCCCC2)on1` (configuration not stated), the fluorescence intensity was 3660.
Then `Cc1ccc(S(=O)(=O)NCC(=O)N(CC(=O)NC(C)(C)C)Cc2cccs2)cc1`, with 23500 (active); and `CCOC(=O)C1CCN(Cc2ccc(-c3ccccc3)cc2)CC1`, with 3660.
As to `COc1ccc(C(NC(=O)C2CCN(CCCc3ccccc3)CC2)c2cccs2)cc1` (configuration not stated), the fluorescence intensity was 3340.
Regarding `O=C(CSc1nc2ccccc2o1)N1c2ccccc2Sc2ccc(Cl)cc21`, the fluorescence intensity was 22300 (active).
Take `Cc1ccc(S(=O)(=O)N(CC(=O)N2CCc3ccccc3C2)c2cccc(Cl)c2)cc1`: the fluorescence intensity is 2460.
With `CC1(C(=O)NCc2cccc3ccccc23)CCN1Cc1ccc(-c2ccccc2)o1` (configuration not stated), the fluorescence intensity is 3560.
Next, `Cc1ccc2[nH]c(=O)c(CN(CC3COCCO3)C(=O)Nc3ccccc3C)cc2c1` (configuration not stated): 3250; `Cc1occc1C(=O)NNC(=S)NCC(C)C`: 16400 (active); `CCC(=NCCCO)c1c(O)n(-c2ccc(OC)cc2)c(=O)[nH]c1=O`: 3280.
With `CCN(CC)CCNC(=O)c1ccc(NC(=O)c2cc(-c3ccncc3)nc3ccccc23)cc1`, the fluorescence intensity was 5900.
Consider `COc1ccc(CC(=O)Nc2c(C(N)=O)oc3ccccc23)cc1`, for which the fluorescence intensity was 6330.
Next, `OC[C@@H]1CN(Cc2ccc3c(c2)OCO3)C[C@H](n2cnc3c(NCc4ccco4)ncnc32)O1`: 3680; `COc1cc(N2CCCC2)c(OC)cc1/C=C(/C#N)c1cccc(Br)c1`: 20000 (active); `CN(C)c1nc(N)nc(CSc2ccccn2)n1`: 19900 (active).
`O=c1[nH]c(=O)n(CCc2ccc(F)cc2)c(O)c1/C=N/N1CCCCC1`: the fluorescence intensity is 3680.
As to `CCCCn1c(N)c(N(CC)C(=O)/C=C/c2ccco2)c(=O)[nH]c1=O`, the fluorescence intensity is 3280.
For the molecule `O=c1c(-c2ccc(Cl)cc2)[n+]([O-])c2ccccc2n1OCc1nc2ccccc2[nH]1`, the fluorescence intensity was 4300.
`CCOC(=O)c1c(CN2CCOCC2)n(-c2ccccc2)c2ccc(O)cc12`: the fluorescence intensity is 16500 (active).
Take `CCc1nc2c(OCCC3CCCCC3)cccn2c1N(C)C(=O)c1ccco1`: the fluorescence intensity was 3130.
Consider `Nn1c(Cc2cccc3ccccc23)nnc1SCC(=O)N1CC(=O)Nc2ccccc21`, for which the fluorescence intensity is 3230.
For the molecule `Cc1ccc(S(=O)(=O)NCC(=O)N2CCOCCOCCOCCOCC2)cc1`, the fluorescence intensity is 3170.
For the molecule `CCOC(=O)N1CCN(C(=O)Cc2ccc(-n3c(=S)[nH]c4ccccc4c3=O)cc2)CC1`, the fluorescence intensity is 10600.
Then `CCCc1[nH]nc2c1C(c1ccc(OC(=O)c3ccco3)cc1)C(C#N)=C(N)O2` (configuration not stated), with 17200 (active).
Then `NNC(=O)CSc1nnc(-c2ccccc2)n1-c1ccccc1`, with 3710; and `COc1ccc2oc(=N)c(C(=O)Nc3ccc(Br)cc3)cc2c1`, with 2900.
Then `N#Cc1ccc(-c2ccc3nccn3c2)cc1`, with 3660; and `O=C(NCCCN1CCOCC1)C1CCCN(S(=O)(=O)N2CCCCC2)C1` (configuration not stated), with 5550.
On to `COCc1nc2ccccc2n1Cc1ccccc1Br`, for which the fluorescence intensity is 20400 (active).
Next, `CCOCCCN(C(=O)Cn1nnc(-c2ccc(OC)c(OC)c2)n1)C(CC)C(=O)NC1CCCC1` (configuration not stated): 3360.
`CCCC(=O)N1c2ccccc2NC2=C(C(=O)CCC2)C1c1ccc(F)cc1` (configuration not stated): the fluorescence intensity was 6490.
Then `COC(=O)c1ccc(CSc2nncn2N)cc1`, with 4020; and `CC[C@@H]1CC2=C(C(=O)OC(C)(C)O2)[C@@H](CC)O1`, with 5670; and `Cc1ccccc1Nc1nc(N)nc(CSc2ccccc2)n1`, with 2510.
Next, `O=C(CSc1ccc(-c2ccccc2)nn1)NCC1CCCO1` (configuration not stated): 3400.
Next, `O=C(CCN1C(=O)[C@H]2CC=CC[C@H]2C1=O)NCc1nc(-c2ccccc2)no1`: 4420; `CCCCC[C@H](C)N1C[C@@H](COCc2ccccc2)Oc2cc(N3CCC[C@@H]3CO)ccc2S1(=O)=O`: 5890; `CCCS(=O)(=O)NC(=O)C1(C)CCCN(C(=O)c2ccnc(Cl)c2)C1` (configuration not stated): 3780.
For the molecule `Cc1cc(C)c(S(=O)(=O)NN=C2c3ccccc3[C@H]3Cc4csc[n+]4[C@@H]23)c(C)c1`, the fluorescence intensity is 5040.
Then `O=C(c1ccc(CN2CCOCC2)cc1)N1CCN(c2ccccc2F)CC1`, with 3620.
Next, `COC(=O)C(C)Oc1ccc2c(-c3cccc([N+](=O)[O-])c3)cc(=O)oc2c1` (configuration not stated): 21200 (active).
`CC1(C(=O)Nc2cccc3cccnc23)CCN1C(=O)CCC1CCCC1` (configuration not stated): the fluorescence intensity is 3540.
Then `COc1ccc(N(CCC#N)S(=O)(=O)c2ccc(Cl)cc2)cc1`, with 19700 (active); and `COc1ccc(NC(=O)C2=C(C)NC(=O)NC2c2ccccc2[N+](=O)[O-])cc1` (configuration not stated), with 4060; and `CNC(=O)c1ccsc1NC(=O)c1ccc(S(=O)(=O)N2CCOCC2)cc1`, with 2470.
Take `Cc1cc(C)n2nc(SCC(=O)NC(=O)NCc3ccco3)nc2n1`: the fluorescence intensity is 3150.
Next, `CCN(CC(=O)Nc1ccc2c(c1)OCCO2)Cc1cc(=O)oc2cc(C)c(C)cc12`: 10100.
For `COc1ccc(-n2ncc3c(SCC(=O)NNC(C)=O)ncnc32)cc1`, the fluorescence intensity was 3990.
Then `CCc1nc2c(OCCOc3ccccc3)cccn2c1N(C)C(=O)c1cccs1`, with 3880.
For the molecule `CCOc1ccc2[nH]c(=S)sc2c1`, the fluorescence intensity is 5910.
With `COc1ccc(CCNC(=O)C2CCCN(S(=O)(=O)c3ccc(OC)cc3)C2)cc1` (configuration not stated), the fluorescence intensity is 5700.
With `CCOC(=O)c1cc(NC(=O)c2cccnc2)ccn1`, the fluorescence intensity was 3490.
Then `O=C(NC1CCN(C(=S)Nc2ccc(Cl)cc2)CC1)C1CCCCC1`, with 3100.
On to `Cc1cc(C)c2cc(CN(Cc3nnnn3Cc3ccc(F)cc3)C3CCCC3)c(=O)[nH]c2c1`, for which the fluorescence intensity is 22000 (active).
As to `CCCNC(=O)C1(C)CCN(C(=O)c2ccc(F)cc2Cl)C1` (configuration not stated), the fluorescence intensity is 2840.
For the molecule `CCOC1=C2[C@H]([C@H]3C(=O)N(c4ccccc4)C(=O)[C@H]3C1)[C@@H](c1ccccc1)N(S(=O)(=O)c1ccc(C)cc1)[C@H]2c1ccccc1`, the fluorescence intensity was 5740.
Consider `CN1CCN(c2ccc3c(c2)OC[C@H](Cc2ccccc2)NS3(=O)=O)CC1`, for which the fluorescence intensity was 5440.
Regarding `CCCCOC(=O)Nc1nnc(CC(=O)NCc2ccccc2)s1`, the fluorescence intensity is 3980.
Then `O=C(c1cc2ccccc2s1)N1CCN(c2ccccn2)CC1`, with 5840; and `O=C(CC1NCCNC1=O)Nc1ccc(Oc2ccccc2)cc1` (configuration not stated), with 16900 (active).
Then `Cc1ccc(C(c2nnnn2CS(=O)(=O)c2ccc(C)cc2)N2CCC(C)CC2)cc1` (configuration not stated), with 4360; and `CN1CCN(C(=O)c2ccc(-c3cc4nc(NCc5cccnc5)n(C)c(=O)c4s3)cc2)CC1`, with 3940; and `Cc1onc(-c2c(F)cccc2Cl)c1C(=O)OCC(=O)N1C(C)CCCC1C` (configuration not stated), with 3180.
`CCCN(CCC)CCNC(=O)c1cc2c(C)nc3ccccc3c2o1`: the fluorescence intensity was 23700 (active).
Take `O=C(C(Cl)Cl)N1CCN(c2ccccn2)CC1`: the fluorescence intensity is 2340.
`O=C(NCCCNC(=O)c1ccccc1Cl)c1cnccn1`: the fluorescence intensity was 4420.
Next, `CC1(C)CC(CCC(=O)Nc2ccccc2Cl)C(=O)O1` (configuration not stated): 23100 (active); `O=[N+]([O-])c1ccc(C2C3C(c4ccccc4)=NC4(CCCCC4)N32)cc1` (configuration not stated): 7680; `CC(C)(C)C1CCC(=O)N2CCC[C@]2(c2ccccc2)C1` (some centres not stated): 5900.
Next, `OC(c1ccc(F)cc1)c1ncc(-c2cccc(C(F)(F)F)c2)[nH]1` (configuration not stated): 2920; `CC(C)(C)NC(=O)CN(Cc1cccs1)C(=O)CNS(=O)(=O)c1ccccc1`: 22000 (active); `C=CCC[C@H](CCCCC)OC(=O)/C=C/[C@H](O)[C@@H](O)C[C@@H](O)CC=C`: 4110.

For the origin of these results see PubChem BioAssay AID624483 (NMMLSC, 2012).
